# Hit rate of the full screen: of about 420,000 compounds, about 50,000 (12%) were called active. Not shown: some 26% with an inconclusive outcome. Calls follow the shape of the dose curve; as a rule, active = well fitted inhibition curve with a large enough effect; inconclusive = small, poorly fitted or top-dose-only effect; inactive = flat fitted curve, though single readings scatter. The list comes from a sample in which actives are over-represented; it also holds similar structures and randomly drawn compounds.
# Test: qHTS for Inhibitors of human tyrosyl-DNA phosphodiesterase 1 (TDP1): qHTS in cells in presence of CPT; also: nearly all actives have a fitted effect of over 55% in size
# Details: chicken DT40 Tdp1-/-;hTDP1 cells + 20 nM CPT, ATP luminescence, 48 h; series mostly up to 46.2 µM; activity change, negative = growth inhibition: at the top concentration
# Summary of the method: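 Cell growth measured by CellTiter-Glo luminescence after a minimum 48 h, 37 C compound exposure with 20 nM CPT in Tdp1-knockout DT40 cells stably expressing hTDP1, seeded 400/well; qHTS titration format.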
# % is scaled to controls: 0 for no effect and ±100 for the full control effect; potency is read from the fitted curve at half-maximal effect.
Structure (SMILES),"activity change, negative = growth inhibition",Potency
O=c1oc2ccccc2cc1-c1cn(-c2ccccc2)c(=S)[nH]1,,2.59 µM (active)
Oc1ccc(-c2cccc(-c3ccc(O)cc3)c2)cc1,-21.4% (inactive),
COc1ccc2[nH]c3c(C)c4cc[n+](C)cc4c(C)c3c2c1,,0.259 µM (active)
Cc1ccccc1Cn1c(=O)[nH]c2ccccc21,-15.8% (inactive),
CCOC(=O)[C@]12CCCC=C1N(CCC1=CCCCC1)C(=O)[C@H](CC(=O)N1CCOCC1)C2,-80.8% (inactive),
Cc1cc(NC(=O)CSc2nc3ccccc3n2CC(C)C)no1,0.712% (inactive),
Cc1ccc(S(=O)(=O)c2cc3c(=O)n4cccc(C)c4nc3n(CCc3ccccc3)c2=N)cc1C,0.286% (inactive),
CC1Cc2[nH][nH]c(=O)c2C(C2CCCC2)O1 (configuration not stated),-16.1% (inactive),
NC(=O)COC(=O)c1ccc2c(c1)C(=O)N(Cc1ccco1)C2=O,-16.2% (inactive),
Cc1cc(C)n2nc(C(=O)Nc3cccc(S(=O)(=O)N4CCOCC4)c3)nc2n1,-1.26% (inactive),
COc1ccccc1CCNC(=O)C1CCN(C(=O)/C=C/c2ccccc2)CC1,5.89% (inactive),
Cc1ccc2nc(SCC(=O)N3CCN(c4ccccc4)CC3)nc(=O)n2c1,-25.1% (inactive),
COC(=O)/C(=C\Nc1ccccc1)NC(=O)c1ccc(Cl)cc1Cl,-12.4% (inactive),
COc1ccc(-c2cn3nc(N4CCCC(C(=O)NCCCOC(C)C)C4)sc3n2)cc1 (configuration not stated),,13 µM (active)
CN(C)CCCNC(=O)c1cc(C(=O)Cc2ccc(Cl)cc2)c[nH]1,-24% (inactive),
CN(C)S(=O)(=O)N1CCC(Oc2cccc(C(=O)NCCCC3CCCC3)c2)CC1,,18.4 µM (active)
Clc1ccc(CN2CCCCCC2)cc1Cl,-1.23% (inactive),
CC(C)Oc1ccc(C(CC(=O)N2CCOCC2)C(C)C)cc1 (configuration not stated),-3.05% (inactive),
O=C1CN(C(=O)Nc2ccccc2C(F)(F)F)C(c2ccccc2)c2c(sc3c2CCCC3)N1 (configuration not stated),,20.6 µM (active)
O=C(CCN1C(=O)c2ccccc2C1=O)NNC(=O)c1ccc(Cl)cc1Cl,-13.6% (inactive),
Cc1cc(NC(=O)Nc2c[nH]c(=O)[nH]c2=O)ccc1Br,-16.6% (inactive),
COC(=O)C[C@@H]1C=C[C@@H](NC(=O)c2cccnc2)[C@@H](CO)O1,2.13% (inactive),
CC(C)c1cc(C(=O)N2CCOc3ccc(CN4CCC(Oc5cccnc5)CC4)cc3C2)n[nH]1,-19.6% [at 9.04 µM] (inactive),
Cc1cc(SCc2c(F)cccc2Cl)nc(=O)[nH]1,0.592% (inactive),
CC(=O)C1C(c2ccc(Cl)cc2)c2c(n[nH]c2C)CC1(C)O (configuration not stated),-7.41% (inactive),
CCOC(=O)COc1ccc([N+](=O)[O-])cc1,3.15% (inactive),

Structure (SMILES),"activity change, negative = growth inhibition",Potency
COc1ccc(N2CCN(C(=S)Nc3ccc(S(N)(=O)=O)cc3)CC2)cc1,-27.4% (inactive),
COc1ccc(S(=O)(=O)N2CCOCC2)cc1NC(=O)CSc1ncnc2ccccc12,0.923% (inactive),
CCOc1cccc(NC(=O)CC#N)c1,11% (inactive),
Cc1cccc(NC(=O)N2CCCCCC2)c1C,1.89% (inactive),
O=C(NC(Cc1ccccc1)C(=O)O)/C(=C\c1ccccc1)NC(=O)c1ccco1 (configuration not stated),-4.94% (inactive),
COc1cccc(/C=N\Nc2nncc(-c3ccccc3)n2)c1,-0.484% (inactive),
Cc1cc(-c2ccc(C)c(S(=O)(=O)N3c4ccccc4CC3C)c2)on1 (configuration not stated),,18.4 µM (active)
Cc1cccc(NC(=O)C2CC(=O)OC23CCCC3)c1 (configuration not stated),-2.24% (inactive),
CC[C@@H]1CC2=C(C(=O)OC(C)(C)O2)[C@@H](CC)O1,-8.36% (inactive),
CN1CCc2c(sc3c2c(NCc2ccco2)nc2nnnn23)C1,,29.1 µM (active)
Cn1cccc1C(=O)N1CCC2(CC1)CN(c1cccc(-c3ccccc3)c1)C2,,18.4 µM (active)
CN(Cc1ccccc1)c1ccc(/C=C/c2ccnc3ccccc23)cc1,,12.6 µM (active)
COCCNc1cc(-c2c(C)noc2C)ncn1,-19.5% (inactive),
CC(C)[C@H](NC(=O)c1ccccc1F)C(=O)Nc1cccc(S(=O)(=O)N2CCOCC2)c1,-19.6% (inactive),
O=C(N/N=C\c1cc(Br)c(Br)o1)C1COc2ccccc2O1 (configuration not stated),-8.29% (inactive),
Cn1nccc1NS(=O)(=O)c1ccc(F)cc1,3.58% (inactive),
Cc1cccc(-n2ncc3c(=O)[nH]c(SCC(=O)Nc4cc(C)on4)nc32)c1,-28.7% (inactive),
Cc1ccc2c(C(=O)CN3CCCC3)c(C)[nH]c2c1,-19.6% (inactive),
CCCn1nc(C(=O)NNC(=O)CSCC(=O)Nc2cc(C)on2)c2ccccc2c1=O,-12.3% (inactive),
COc1ccccc1CC(NC(C)=O)C(=O)NC1CCN(C(=O)Nc2ccccc2Cl)CC1 (configuration not stated),-0.748% (inactive),
Cc1ccc(N/C=C/C(=O)c2ccccc2)cc1C,0.497% (inactive),
CCC(C)CN1C(=O)CN(S(C)(=O)=O)CC1(C)C(=O)Nc1ccc2c(c1)OCCO2 (configuration not stated),-11.4% (inactive),
CCOC(=O)Nc1sc(C(=O)N(C)C)c(C)c1C(=O)OCC,-13.3% (inactive),
CCOC(=O)CSc1nc(N2CCOCC2)c2c(c1C#N)CC(C(C)C)OC2 (configuration not stated),4.05% (inactive),
CCOc1ccc(C(=O)N2CCN(CCc3ccccn3)CC2)cc1,-1.49% (inactive),
COc1ccccc1/C=C/C=N/n1c(-c2ccc(Cl)cc2Cl)n[nH]c1=S,-20.8% (inactive),

Structure (SMILES),"activity change, negative = growth inhibition",Potency
Cc1cccc(CSc2nnc(NC(=O)CSc3nnc(C)s3)s2)c1,-20.9% (inactive),
COC(=O)CCc1sc(Nc2ccc(Br)cc2)nc1-c1ccc(OC)cc1,,23.1 µM (active)
CC(=O)Nc1ccc(C(=O)N(C2=NC(C)CS2)c2ccc(Cl)cc2)cc1 (configuration not stated),2.95% (inactive),
Cc1ccc(-c2cc(C(=O)Nc3nn[nH]n3)c3ccccc3n2)c(C)c1,10.7% (inactive),
Nc1ccccc1C(=O)NC1CCCCNC1=O (configuration not stated),10.6% (inactive),
C[C@H]1CN([C@@H](C)CO)C(=O)CCCn2nncc2CO[C@@H]1CN(C)Cc1ccc(Oc2ccccc2)cc1,,23.1 µM (active)
O=C(NCCOc1ccccc1)c1ccccc1,1.35% (inactive),
COc1ccc(CNC(=O)COC(=O)C2=Cc3ccccc3OC2)cc1,5.53% (inactive),
CC(Oc1ccc(F)cc1)C(=O)N1CCN(c2ncccn2)CC1 (configuration not stated),-7.25% (inactive),
O=C(Cc1cccs1)Nc1ccc([N+](=O)[O-])cc1,-28.9% (inactive),
COc1ccc2oc(=N)c(C(=O)Nc3ccc(Br)cc3)cc2c1,2.51% (inactive),
CCc1c(C)nc(N)n2c(SCC(=O)NC3CCCCC3)nnc12,-9.06% (inactive),
CCNC(=O)N1c2ccccc2Sc2ccccc21,-29% (inactive),
CC1CCN(c2ccc3c(c2)S(=O)(=O)c2cc(C(=O)O)ccc2C3=O)CC1,6.79% (inactive),
c1ccc(NCc2cccc3ccccc23)nc1,-7.92% (inactive),
CCS(=O)(=O)N1CCCC(C(=O)NCc2ccc(C)cc2)C1 (configuration not stated),-12.6% (inactive),
COc1ccccc1NC(=O)CN1C(=O)c2ccccc2Sc2ccc(C(=O)N3CCCC3)cc21,8.88% (inactive),
O=C(CN1CCSCC1)N/N=C/c1ccc(F)cc1F,0.367% (inactive),
CCCS(=O)(=O)N1CCC(n2c(C(F)(F)F)nc3cccnc32)CC1,,3.66 µM (active)
CN(C)CCN=c1cc(-c2ccccc2)oc2ccc(Cl)cc12,1.27% (inactive),
COC(=O)c1c(C)cc(O)c(C)c1O,-9.14% (inactive),
O=S(=O)(Nc1ccc(-n2cnnn2)cc1)c1ccc(Cl)cc1,1.72% (inactive),
Cc1cc(NC(=O)CSc2nc(C(C)C)nc3sc4c(c23)CCC(C)C4)no1 (configuration not stated),,18.4 µM (active)
O=C(c1ccncc1)c1ccc([N+](=O)[O-])cc1,-28.2% (inactive),
CCOC(=O)CN(C(=O)COc1nc(-c2ccccc2)cc(C)c1C#N)c1ccc(F)cc1,-24.9% (inactive),
C=CCn1c(SCC(=O)NCCCO)nc2sc3c(c2c1=O)CCC3,11.1% (inactive),

Structure (SMILES),"activity change, negative = growth inhibition",Potency
Cc1ccc(OCc2cc(C(=O)N(C)CCc3ccccc3)no2)cc1C,-13.4% (inactive),
CN(C(=O)c1ccccn1)c1nnc(-c2ccccn2)s1,3.28% (inactive),
COc1ccc2cc(C(=O)O)n(CC(=O)c3ccccc3)c2c1,0.526% (inactive),
NS(=O)(=O)c1ccc(NC(=O)C(=O)Nc2ccc3nc4n(c(=O)c3c2)CCCCC4)cc1,14.5% (inactive),
CCOc1ccc(N(CC)S(=O)(=O)N2CCCC(C(=O)Nc3ccc(C(C)=O)cc3)C2)cc1 (configuration not stated),,20.6 µM (active)
CCC1(CC)NC(=O)N(CC(=O)OCC(=O)c2cc(C)c(C)cc2C)C1=O,-17.4% (inactive),
CC(Oc1ccccc1)C(=O)NN1Cc2ccccc2C1=N (configuration not stated),23.1% (inactive),
O=C(/C=C/c1c(F)cccc1Cl)Nc1nn[nH]n1,10.1% (inactive),
CC(C)(C)[C@H]1C=C(C(=O)NCc2ccccc2)O[C@@H](OCc2ccc(CO)cc2)C1,,18.4 µM (active)
O=C(Cn1c(-c2cncs2)nc2ccccc21)NC1CCCC1,-0.366% (inactive),
CCOc1ccc(-n2c(C)nc3c(cnn3-c3ccc(C)cc3)c2=O)cc1,,5.17 µM (active)
Cc1ccc2nc(NC(=O)c3nc(SCc4ccccc4F)ncc3Cl)sc2c1,4.39% (inactive),
CC(C)OC(=O)c1c(NC(=O)c2ccco2)sc2c1CCCC2,-1.92% (inactive),
O=C(Nc1cccc(-c2nc3ccccc3[nH]2)c1)c1ccc(C(=O)Nc2cccc(-c3nc4ccccc4[nH]3)c2)cc1,,18.4 µM (active)
Cc1csc(NCC(=O)c2c[nH]c3ccccc23)n1,12.2% (inactive),
COc1cc(/C=N/N=C(\N)c2nonc2N)cc(OC)c1OC,-16.6% (inactive),
CC(C)c1ccc(OCC(O)Cn2cnc3ccccc32)cc1 (configuration not stated),,18.4 µM (active)
Cc1cc(NC(=O)/C=C/C(=O)N(c2ccccc2C)C(C(=O)NC2CCCC2)c2ccc(F)cc2)no1 (configuration not stated),,20.6 µM (active)
Cc1nc2cnc(Nc3ccccc3)nc2n(C[C@H]2CCCO2)c1=O,5.94% (inactive),
Cc1cc(C)c(-c2csc(NC(=O)CCCc3nc4ccccc4c(=O)[nH]3)n2)c(C)c1,,18.4 µM (active)
C[C@H](CO)N1C[C@H](C)[C@@H](CN(C)C(=O)Nc2ccc3c(c2)OCO3)Oc2c(cccc2N(C)C)C1=O,-18.9% (inactive),
Cc1cc(NC(=O)CCC(=O)N(c2cccc(F)c2)C(C(=O)NC2CCCC2)c2ccncc2)no1 (configuration not stated),-3.74% (inactive),
COP1(=O)C[C@@H](O)[C@@H](O)[C@@H](COCc2ccccc2)O1 (some centres not stated),13.7% (inactive),
N=c1c2c(-c3ccccc3)c(-c3ccccc3)n(Cc3ccccc3)c2ncn1CCCO,,10.3 µM (active)

# — PubChem BioAssay AID686979 (National Center for Advancing Translational Sciences (NCATS), 2013)
